From PubChem BioAssay come the findings set out here.

The target of experiment [1] is Albumin (Bos taurus) (UniProt P02769). In words: bovine serum albumin binders on microarray, profiling panel, artefact control for SMM control protein annotation, biochemical, small-molecule microarray, Alexa647 label, 635/667 nm fluorescence (AID 1118).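 Further: score merges 667 nm emission intensity and signal-to-noise per printed compound spot.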 The note with it: BSA-A647 binding, fluorescence 635 nm, higher = more signal.
Experiment [2] in a line: small-molecule microarray binders of probe aXIP, primary screen, biochemical, NeuroSMM set, 635/667 nm fluorescence (AID 1119).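 Further: probe is the protein aXip251-270 applied at 1 µg/mL to compound-printed slides; binding of probe to printed compounds measured as 667 nm fluorescence plus signal to noise.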 Conditions: higher = more signal, called active from +8 up or from −8 down.
A short description of experiment [3]: small-molecule binders of probe aNOTCH3, primary screen, biochemical, small-molecule microarray, 635/667 nm fluorescence (AID 1120).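 Further: probe is a biotin-tagged antibody raised against NOTCH3 rather than NOTCH3 protein; score merges spot fluorescence near 667 nm with spot signal to noise.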 The note with it: higher = more signal.
A short description of experiment [4]: small-molecule binders of probe aNOTCH2, primary screen, biochemical, small-molecule microarray, 635/667 nm fluorescence (AID 1121).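 Further: score merges feature fluorescence read at 667 nm with its signal to noise.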 The note with it: higher = more signal.
The target of experiment [5] is Carbonic anhydrase 2 (Homo sapiens) (UniProt P00918). In words: CAII small-molecule binders, profiling panel, biochemical, small-molecule microarray, Alexa647-labelled CAII (AID 1122). Conditions: CAII-A647 binding fluorescence, higher = more signal.
Experiment [6] can be described thus: COS7 lysate on small-molecule microarray, probe aHis, 635 nm (AID 1123).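 Further: z-score combines 667nm fluorescence intensity with signal-to-noise per printed compound spot.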 The note with it: COS7 cell lysate, fluorescence, higher = more signal.
Experiment [7] is described as follows: compound binding in COS7 lysate, probe aLAP1, primary screen, cell lysate, small-molecule microarray (AID 1124).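 Further: lysate comes from COS7 cells expressing LAP1 and is applied at 0.3 µg/mL; score merges spot fluorescence near 667 nm with signal-to-noise over triplicate slides.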 Conditions: probe aLAP1, fluorescence, higher = more signal.
The subject of experiment [8] is Sam68 (KHDRBS1). In words: Sam68 small-molecule binders, primary screen, biochemical, small-molecule microarray, 635 nm fluorescence (AID 1125).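 Further: score merges 667 nm channel intensity with signal to noise over triplicate slides.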 Conditions: small-molecule microarray binding, higher = more signal.
The test system of experiment [9] is Chordin-like protein 2 (CHRDL2). Briefly: CHRDL2 small-molecule binders, primary screen, biochemical, small-molecule microarray, 635 nm fluorescence (AID 1126).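 Further: printed compound slides probed with Chrdl2 protein at 4 µg/mL for 1 h at 4 C; score merges 667 nm emission intensity with signal to noise over three replicate slides.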 The note with it: small-molecule microarray binding, fluorescence 635 nm; higher = more signal.
In experiment [10] the target is Concanavalin-A (Canavalia ensiformis) (UniProt P02866). In words: ConA small-molecule binders, primary screen, artefact control for SMM control protein annotation, biochemical, small-molecule microarray, Alexa647 label, 635 nm (AID 1127).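 Further: z combines 667 nm emission intensity with signal-to-noise across three replicate slides.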 Conditions: ConA-A647 binding fluorescence, higher = more signal.
Experiment [11] can be described thus: anti-His antibody binders, primary screen, artefact control for SMM control protein annotation, biochemical, small-molecule microarray, 635 nm fluorescence (AID 1128).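 Further: score merges feature fluorescence with signal-to-noise for each printed compound spot.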 The note with it: anti-His Alexa647 antibody binding, higher = more signal.
Experiment [12] deals with Human papillomavirus type 1a E7 protein (residues 1-88). Briefly: HPV1a E7 small-molecule binders, primary screen, biochemical, small-molecule microarray, residues 1-88, 635 nm (AID 1129). Conditions: small-molecule microarray binding, fluorescence 635 nm; higher = more signal.
The target of experiment [13] is Focal adhesion kinase 1 (Homo sapiens) (UniProt Q05397). Briefly: small-molecule microarray binders of FAK, primary screen, biochemical, 635/667 nm fluorescence, BSA, DTT (AID 1130).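 Further: composite of spot emission at 667 nm and signal to noise over triplicate slides.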 Conditions: PTK2 binding, 635 nm fluorescence, higher = more signal.
The subject of experiment [14] is Fibrinogen (Alexa647-labelled). Briefly: fibrinogen binders on compound microarrays, profiling panel, artefact control for SMM control-protein annotation, biochemical, small-molecule microarray, 635/667 nm fluorescence (AID 1131).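 Further: z-score merges 667 nm fluorescence with per-spot signal-to-noise over triplicate slides.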 The note with it: fibrinogen-A647 binding fluorescence, higher = more signal.
Experiment [15] concerns the target Follistatin (Homo sapiens) (UniProt P19883). Briefly: follistatin binders on small-molecule microarrays, primary screen, biochemical, small-molecule microarray, 635/667 nm fluorescence (AID 1132). Conditions: FST binding, 635 nm fluorescence, higher = more signal.
Experiment [16] deals with Fibroblast growth factor 2 (Homo sapiens) (UniProt P09038). In words: FGF2 binders on small-molecule microarrays, primary screen, biochemical, small-molecule microarray, 635/667 nm fluorescence (AID 1133). Conditions: small-molecule microarray binding, FGF2, fluorescence 635/667; higher = more signal.
Experiment [17] in a line: mitochondrial membrane potential change in A549 cells, profiling panel, cell-based, JC-1 fluorescence, basal, 24 h, 100 nL (AID 1138).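 Further: A549 lung adenocarcinoma cells under basal conditions with no added stimulus; test concentration not given here.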 Conditions: higher = more signal.
Experiment [18] has as its system Lefty1. Briefly: Lefty1 binders on small-molecule microarrays, primary screen, biochemical, small-molecule microarray, 635/667 nm fluorescence (AID 1139). The note with it: small-molecule microarray binding, fluorescence 635/667; higher = more signal.
The subject of experiment [19] is wheat germ agglutinin (Triticum aestivum), Alexa647-labelled. In words: wheat germ agglutinin binders on compound microarrays, profiling panel, artefact control for SMM control-protein annotation, biochemical, small-molecule microarray, 635/667 nm fluorescence (AID 1140).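 Further: score merges 667 nm feature emission with signal to noise over triplicate slides.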 Conditions: WGA-A647 binding, 635 nm fluorescence, higher = more signal.
Experiment [20] concerns the target Luciferin 4-monooxygenase (Photinus pyralis) (UniProt P08659). Briefly: firefly luciferase enzyme inhibitors, primary screen, biochemical, luminescence, purified enzyme, 2006 set (AID 1141).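 Further: cell-free assay with purified firefly luciferase at 100 ng per well in PBS; test concentration not given here.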 Conditions: SteadyGlo luminescence, 30 min, higher = more signal, called active from +8 up or from −8 down.

Calls of active or inactive are those of the source.

Chain of Luciferin 4-monooxygenase (Photinus pyralis) (P08659 whole entry, looked up): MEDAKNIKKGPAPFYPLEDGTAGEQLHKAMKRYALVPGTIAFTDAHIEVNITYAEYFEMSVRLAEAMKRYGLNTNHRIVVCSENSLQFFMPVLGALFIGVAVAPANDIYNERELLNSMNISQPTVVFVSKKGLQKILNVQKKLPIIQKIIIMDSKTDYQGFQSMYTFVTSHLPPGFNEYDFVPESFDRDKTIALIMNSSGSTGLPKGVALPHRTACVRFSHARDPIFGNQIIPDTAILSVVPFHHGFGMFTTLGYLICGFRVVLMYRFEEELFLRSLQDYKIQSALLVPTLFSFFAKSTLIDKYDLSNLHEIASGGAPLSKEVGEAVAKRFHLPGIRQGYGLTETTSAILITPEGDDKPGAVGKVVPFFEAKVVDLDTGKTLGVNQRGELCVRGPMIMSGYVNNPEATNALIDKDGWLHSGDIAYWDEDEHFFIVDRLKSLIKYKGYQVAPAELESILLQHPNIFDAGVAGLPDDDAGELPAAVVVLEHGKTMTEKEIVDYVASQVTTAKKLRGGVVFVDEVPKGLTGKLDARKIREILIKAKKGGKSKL
Chain of Fibroblast growth factor 2 (Homo sapiens) (P09038 whole entry, looked up): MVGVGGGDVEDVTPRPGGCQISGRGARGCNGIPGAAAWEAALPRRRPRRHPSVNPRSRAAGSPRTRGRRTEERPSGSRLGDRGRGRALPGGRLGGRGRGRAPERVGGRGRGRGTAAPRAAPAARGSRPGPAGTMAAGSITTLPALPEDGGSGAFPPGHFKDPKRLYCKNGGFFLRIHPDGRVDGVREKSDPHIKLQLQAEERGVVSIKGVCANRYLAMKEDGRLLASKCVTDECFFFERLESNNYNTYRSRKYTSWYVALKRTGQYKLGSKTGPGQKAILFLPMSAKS
Chain of Follistatin (Homo sapiens) (P19883 whole entry, looked up): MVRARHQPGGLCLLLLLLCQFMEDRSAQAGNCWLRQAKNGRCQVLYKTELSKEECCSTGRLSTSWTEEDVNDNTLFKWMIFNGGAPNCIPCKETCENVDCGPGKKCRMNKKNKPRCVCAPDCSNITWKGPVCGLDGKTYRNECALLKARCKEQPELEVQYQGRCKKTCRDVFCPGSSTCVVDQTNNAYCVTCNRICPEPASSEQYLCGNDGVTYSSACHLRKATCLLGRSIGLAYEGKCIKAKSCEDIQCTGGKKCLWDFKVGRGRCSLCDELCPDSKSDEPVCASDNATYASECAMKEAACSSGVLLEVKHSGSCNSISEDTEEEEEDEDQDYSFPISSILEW
Chain of Albumin (Bos taurus) (P02769 whole entry, looked up): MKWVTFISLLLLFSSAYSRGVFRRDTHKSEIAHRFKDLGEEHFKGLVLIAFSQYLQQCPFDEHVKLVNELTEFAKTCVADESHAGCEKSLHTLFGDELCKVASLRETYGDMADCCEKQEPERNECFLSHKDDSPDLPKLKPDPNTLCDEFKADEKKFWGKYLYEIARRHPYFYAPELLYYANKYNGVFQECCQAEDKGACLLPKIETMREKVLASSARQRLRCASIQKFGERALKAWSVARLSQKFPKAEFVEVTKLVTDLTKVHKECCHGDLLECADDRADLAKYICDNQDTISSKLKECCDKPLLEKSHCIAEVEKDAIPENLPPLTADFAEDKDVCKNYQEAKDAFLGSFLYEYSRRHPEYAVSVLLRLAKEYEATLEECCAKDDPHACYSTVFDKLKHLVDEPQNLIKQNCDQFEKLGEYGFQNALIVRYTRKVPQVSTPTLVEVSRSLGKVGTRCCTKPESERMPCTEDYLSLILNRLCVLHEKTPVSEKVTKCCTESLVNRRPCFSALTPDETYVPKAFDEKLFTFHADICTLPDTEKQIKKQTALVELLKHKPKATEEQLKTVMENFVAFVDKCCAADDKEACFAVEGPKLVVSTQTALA
Chain of Focal adhesion kinase 1 (Homo sapiens) (Q05397 whole entry, looked up): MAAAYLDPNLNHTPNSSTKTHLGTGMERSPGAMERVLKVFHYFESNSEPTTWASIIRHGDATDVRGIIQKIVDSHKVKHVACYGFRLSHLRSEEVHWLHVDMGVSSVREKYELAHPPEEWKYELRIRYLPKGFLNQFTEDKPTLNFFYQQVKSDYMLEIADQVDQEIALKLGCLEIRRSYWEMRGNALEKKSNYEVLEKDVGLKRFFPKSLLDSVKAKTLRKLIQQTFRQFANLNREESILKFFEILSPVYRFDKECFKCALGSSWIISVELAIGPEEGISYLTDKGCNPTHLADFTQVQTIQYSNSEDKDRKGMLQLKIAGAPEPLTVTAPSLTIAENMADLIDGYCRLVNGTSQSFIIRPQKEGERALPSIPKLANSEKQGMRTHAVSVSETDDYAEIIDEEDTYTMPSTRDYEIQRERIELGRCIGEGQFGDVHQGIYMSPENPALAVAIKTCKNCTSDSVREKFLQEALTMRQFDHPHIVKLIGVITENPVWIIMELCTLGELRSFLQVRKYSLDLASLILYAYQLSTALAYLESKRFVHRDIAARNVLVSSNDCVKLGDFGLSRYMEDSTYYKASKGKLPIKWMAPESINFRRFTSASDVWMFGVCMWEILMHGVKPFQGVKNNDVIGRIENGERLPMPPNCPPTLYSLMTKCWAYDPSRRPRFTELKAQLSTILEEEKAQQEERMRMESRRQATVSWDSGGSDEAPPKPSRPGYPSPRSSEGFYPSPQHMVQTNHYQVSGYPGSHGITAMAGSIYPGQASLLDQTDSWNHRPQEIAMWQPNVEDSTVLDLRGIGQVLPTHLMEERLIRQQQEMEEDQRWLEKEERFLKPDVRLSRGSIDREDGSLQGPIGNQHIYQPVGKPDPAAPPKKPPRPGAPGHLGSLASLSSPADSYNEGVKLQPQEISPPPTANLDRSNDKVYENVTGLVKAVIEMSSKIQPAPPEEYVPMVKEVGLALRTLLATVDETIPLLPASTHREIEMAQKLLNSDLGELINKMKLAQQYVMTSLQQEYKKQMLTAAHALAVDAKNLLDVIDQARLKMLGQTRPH
Chain of Concanavalin-A (Canavalia ensiformis) (P02866 whole entry, looked up): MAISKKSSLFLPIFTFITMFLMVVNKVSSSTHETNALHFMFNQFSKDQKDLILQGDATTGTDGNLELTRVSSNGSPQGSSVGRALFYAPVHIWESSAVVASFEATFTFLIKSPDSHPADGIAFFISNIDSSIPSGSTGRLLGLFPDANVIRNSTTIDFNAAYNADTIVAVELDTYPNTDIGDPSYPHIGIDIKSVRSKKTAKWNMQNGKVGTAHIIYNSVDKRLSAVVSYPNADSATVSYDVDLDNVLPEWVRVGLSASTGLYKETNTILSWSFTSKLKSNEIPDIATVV

Consider `C=CCN1C(=O)[C@]2(CCC(=O)OC(C)(C)C)N=C(c3ccc(OCCCO)cc3)O[C@@H]2c2ccccc21`, for which the composite z-score is -0.361 in [1]; 0.185 in experiment [3]; -0.118 in [4]; 0.256 in experiment [5]; 1.38 in experiment [6]; 0.023 in experiment [7]. The composite z-score in experiment [8] came out at 0.587; in experiment [9], 0.281; in [10], 1.14; in experiment [11] it was 2.42; in experiment [12] it was 0.944; in experiment [13] it was 0.469. Further, the composite z-score in experiment [14] is 0.317; in experiment [15], 1.19; in [16], -0.132; in [18], 0.467; in experiment [19] it was 0.27. Besides, the composite Z-score in [2] was -0.014 (inactive). The z-score was 0.859 in [17] and -5.66 (inactive) in experiment [20].
For `CN(C)C(=O)[C@]1(Cc2ccccc2CN=[N+]=[N-])N=C(c2ccc(OCCCO)cc2)O[C@@H]1c1ccccc1`, the composite z-score in experiment [1] was 0.349; in experiment [3], 0.113; in [4], -0.0896; in experiment [5], 0.402; in experiment [6], 2.06; in [7], 0.454. In addition, the composite z-score in [8] was 1.3; in experiment [9], -1.08; in [10], 1.04; in experiment [11], 2.24; in experiment [12] it was 1.22; in experiment [13], 0.48. Also, the composite z-score in experiment [14] is 0.947; in experiment [15], 0.987; in experiment [16] it was 0.658; in experiment [18], 0.035; in [19], 1.02. For the same molecule, the composite Z-score in experiment [2] is -0.4 (inactive). For the same molecule, the z-score in [17] is -0.439; in experiment [20], 0.582 (inactive).
Consider `CC(=O)N1CC2(CC2)CC1c1ccccc1` (stereo not given), for which the composite z-score in experiment [1] worked out at 0.336; in experiment [3], 0.77; in experiment [4], 0.172; in [5] it was 0.671; in experiment [6] it was 1.88; in experiment [7], 0.562. Moreover, the composite z-score in experiment [8] was 0.913; in experiment [9], 0.0586; in [10], -0.0459; in experiment [11] it was 0.712; in experiment [12], 0.678; in experiment [13] it was 0.277. Besides, the composite z-score in experiment [14] was 0.59; in [15], -0.0582; in experiment [16], 1.6; in [18], -0.46; in [19] it was 0.251. The composite Z-score in experiment [2] was 0.204 (inactive). For the same molecule, the z-score is 0.033 in experiment [17] and 2.49 (inactive) in experiment [20].
As to `CC(C)C[C@@H]1NC(=O)[C@@H]2C[C@H](C(=O)NCCCCCCN)[C@H](c3cccc(OCCO)c3)N2C1=O`, the composite z-score in experiment [1] is 0.586; in experiment [3], 0.16; in [4] it was -0.0859; in [5] it was 0.659; in experiment [6] it was 2.22; in [7], 0.636. Moreover, the composite z-score in experiment [8] worked out at 1.31; in experiment [9], 0.668; in experiment [10], 1.03; in experiment [11], 2.25; in [12] it was 1.11; in experiment [13], 0.344. Also, the composite z-score was found to be 0.662 in [14]; 1.32 in experiment [15]; 0.548 in [16]; 1.51 in experiment [18]; 1.1 in experiment [19]. Besides, the composite Z-score in experiment [2] was 0.799 (inactive). Besides, the z-score in [17] was -0.645; in experiment [20], 0.459 (inactive).
With `O=C1NC(=O)C2C1C=CC(C(O)c1ccco1)N2Nc1ccc(Cl)cc1Cl` (stereo not given), the composite z-score in [1] is 0.78; in [3] it was -0.0967; in experiment [4] it was -0.153; in [5], 0.794; in [6], 1.28; in [7] it was 0.317. In addition, the composite z-score in [8] was -0.0532; in [9], 0.167; in experiment [10] it was 0.321; in [11], 0.478; in experiment [12], 0.944; in [13], -0.367. Besides, the composite z-score is -0.468 in experiment [14]; 1.13 in experiment [15]; -0.311 in experiment [16]; 0.121 in experiment [18]; 0.673 in [19]. Further, the composite Z-score in [2] was 0.731 (inactive). For the same molecule, the results for the z-score in [17] and in [20] were -0.553 and -0.512 (inactive), respectively.
With `COCCOC(=O)N1C(=O)[C@@]2(c3ccccc31)[C@H](C(=O)NC[C@H](O)c1ccccc1)[C@H]1C(=O)O[C@H](c3ccccc3)[C@H](c3ccccc3)N1[C@@H]2c1ccc(O)cc1`, the composite z-score is -0.411 in experiment [1]; -0.198 in experiment [3]; 0.0377 in experiment [4]; 0.432 in [5]; 2.28 in [6]; 0.236 in experiment [7]. Also, the composite z-score in experiment [8] is 1.3; in [9], 1.04; in experiment [10] it was 1.12; in experiment [11], 1.43; in experiment [12], 1.26; in [13] it was 0.818. The composite z-score in experiment [14] was 0.965; in experiment [15], 1.34; in [16] it was 1.61; in [18], 1.23; in experiment [19], 0.648. For the same molecule, the composite Z-score in experiment [2] is 0.244 (inactive). In addition, the z-score in experiment [17] is -1.17; in experiment [20], 0.883 (inactive).
